According to PubChem BioAssay (NCATS):
Inconclusive results are not listed. Values without a mark were called inactive. Activity calls are given as the source filed them. Calls come from the whole dose curve; as a rule, active = well fitted curve in the direction sought with a large enough effect; inconclusive = small, poorly fitted or top-dose-only effect, or another doubt; inactive = no such curve, though single readings can be large; an effect the other way counts as inactive or inconclusive.

Columns and labels:
[1] = BET inhibitor-based combinations targeting novel dependencies in MECOM-rearranged (r) AML: SET-2 cell line (AID 2202231); settings: SET-2 AML cells viability, CellTiter-Glo luminescence, 48 h; viability: stronger effect = lower value, concentration not given here; note: nearly all actives have a fitted effect of over 35% in size;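 for viability: plate controls were DMSO treated cells for no effect and wells without cells for full effect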
Procedure, shortened: (§1)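 Each compound was tested at eleven concentrations on cells seeded at 500/well. After two days' incubation, ATP-based luminescence reported viability; responses relative to DMSO and blank wells yielded AUC and cell-line-centred Z-AUC.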

[2] = BET inhibitor-based combinations targeting novel dependencies in MECOM-rearranged (r) AML: OCI-AML3 cell line (AID 2202232); settings: CellTiter-Glo luminescence, 48 h; Potency: OCI-AML3 viability; series mostly up to 46 µM; note: nearly all actives have a fitted effect of over 35% in size
Procedure, shortened: as §1

[3] = BET inhibitor-based combinations targeting novel dependencies in MECOM-rearranged (r) AML: MV-4-11 cell line (AID 2202233); settings: MV-4-11 AML viability, CellTiter-Glo luminescence, 48 h; series mostly up to 46 µM; note: nearly all actives have a fitted effect of over 45% in size
Procedure, shortened: (§2)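 First, 500 cells per well were seeded; next, drugs were pinned as 11-point doses; then plates sat 48 hr in the incubator; finally CellTiter-Glo was added and luminescence read, with AUC and Z-AUC computed.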

[4] = BET inhibitor-based combinations targeting novel dependencies in MECOM-rearranged (r) AML: HNT-34 cell line (AID 2202234); settings: HNT-34 AML viability, CellTiter-Glo luminescence, 48 h; series mostly up to 46 µM; note: nearly all actives have a fitted effect of over 35% in size
Procedure, shortened: as §2

[5] = BET inhibitor-based combinations targeting novel dependencies in MECOM-rearranged (r) AML: AML-191 cell line (AID 2202236; note: nearly all actives have a fitted effect of over 35% in size); settings: AML-191 viability, CellTiter-Glo luminescence, 48 h; series mostly up to 46 µM
Procedure, shortened: as §1

[6] = BET inhibitor-based combinations targeting novel dependencies in MECOM-rearranged (r) AML: AML-194 cell line (AID 2202237; note: nearly all actives have a fitted effect of over 40% in size); settings: AML-194 (MECOM-r AML) viability, CellTiter-Glo, 48 h; series mostly up to 46 µM
Procedure, shortened: as §1

[7] = BET inhibitor-based combinations targeting novel dependencies in MECOM-rearranged (r) AML: UCSD-AML1 cell line (AID 2202235); settings: UCSD-AML1 AML cells viability, CellTiter-Glo, 48 h; series mostly up to 46 µM; note: nearly all actives have a fitted effect of over 40% in size
Procedure, shortened: as §2
Potency is the fitted concentration of half-maximal effect.

Which results are given for `NC(CO)(CO)CCc1ccc(Sc2cccc(OCc3ccccc3)c2)cc1Cl`?
Potency [1]: 18600 nM (active); Potency [2]: 9340 nM (active); Potency [3]: 10500 nM (active); Potency [4]: 18600 nM (active); Potency [5]: 10500 nM (active); Potency [6]: 9340 nM (active)

For `CCOC(=O)C1=C(C)NC(=S)NC1c1cccc(O)c1` (stereo not given), which viability [1] is on record?
The viability was 98.4%.

What about the Potency [2] of the same compound?
The Potency was 20900 nM (active).

And the Potency [4]?
The Potency was 18600 nM (active).

Which Potency [1] does the source give for `Cn1cc(/C=C/C(=O)c2cccc(F)c2)cc1/C=C/C(=O)NO` here?
The Potency was 1480 nM (active).

What about the Potency [2] of the same compound?
The Potency was 3320 nM (active).

What about the Potency [3] of the same compound?
The Potency was 4680 nM (active).

And the Potency [7]?
Its Potency is 4170 nM (active).

And the Potency [6]?
The Potency was 11800 nM (active).

Which Potency [1] does the source give for `COc1cc(F)ccc1-c1ncnc(Nc2cccc(CS(C)(=N)=O)c2)n1` (stereo not given) here?
The Potency was 1320 nM (active).

What about the Potency [2] of the same compound?
The Potency was 934 nM (active).

And the Potency [3]?
Its Potency is 742 nM (active).

What about the Potency [7] of the same compound?
Its Potency is 833 nM (active).

What about the Potency [6] of the same compound?
Its Potency is 934 nM (active).

Which Potency [1] does the source give for `C=C1C(=O)OC2/C=C(/C)CC/C=C(/C)CCC12` (stereo not given) here?
The Potency was 20900 nM (active).

What about the Potency [2] of the same compound?
The Potency was 18600 nM (active).

And the Potency [3]?
Its Potency is 14800 nM (active).

What about the Potency [5] of the same compound?
The Potency was 26300 nM (active).

What does the source list for `CCO[C@@H]1OC(=O)C[C@@H]1NC(=O)[C@@H]1CCCN2C(=O)CC[C@H](NC(=O)c3nccc4ccccc34)C(=O)N12`?
viability [1]: 125%; Potency [2]: inactive; Potency [3]: inactive; Potency [7]: inactive; Potency [5]: inactive; Potency [6]: inactive

Which Potency [1] does the source give for `COc1cc(OC)cc(N2CCN(C(=O)Nc3nc4cc(F)ccc4nc3OC)CC2)c1` here?
Its Potency is 1320 nM (active).

And the Potency [2]?
The Potency was 1050 nM (active).

And the Potency [3]?
Its Potency is 934 nM (active).

And the Potency [5]?
Its Potency is 934 nM (active).

What about the Potency [6] of the same compound?
The Potency was 1050 nM (active).

Which viability [1] does the source give for `Cc1nc2cccc(N)c2c(=O)n1C1CCC(=O)NC1=O` (stereo not given) here?
Its viability is 109%.

What about the Potency [2] of the same compound?
Its Potency is “inactive”.

And the Potency [3]?
The Potency was “inactive”.

What about the Potency [7] of the same compound?
Its Potency is “inactive”.

What about the Potency [5] of the same compound?
The Potency was “inactive”.

What about the Potency [6] of the same compound?
The Potency was “inactive”.

Which viability [1] does the source give for `O=C(/C=C/c1cccnc1)NCCCCC1CCN(C(=O)c2ccccc2)CC1` here?
The viability was 119%.

And the Potency [2]?
The Potency was 4.2 nM (active).

What about the Potency [3] of the same compound?
The Potency was 20.9 nM (active).

What about the Potency [7] of the same compound?
The Potency was 8.3 nM (active).

And the Potency [5]?
The Potency was 5.9 nM (active).

What about the Potency [6] of the same compound?
Its Potency is “inactive”.

Which viability [1] does the source give for `O=C(O)CNC(=O)c1ncc(-c2cccc(Cl)c2)cc1O` here?
The viability was 110%.

What about the Potency [2] of the same compound?
The Potency was 6610 nM (active).

What about the Potency [3] of the same compound?
Its Potency is “inactive”.

What about the Potency [7] of the same compound?
Its Potency is “inactive”.

What about the Potency [6] of the same compound?
Its Potency is “inactive”.

What does the source list for `Cc1c(C(=O)Nc2ccc(Oc3ccnc4[nH]cc(-c5ccccc5)c34)c(F)c2)c(=O)n(-c2ccc(F)cc2)n1C`?
viability [1]: 96.3%; Potency [2]: 20900 nM (active); Potency [3]: 74.2 nM (active); Potency [5]: 590 nM (active); Potency [6]: 1660 nM (active)

For `C[C@]12CCC3=C4CCC(=O)C=C4CC[C@H]3[C@@H]1CC[C@@]2(O)CC#N`, which viability [1] is on record?
The viability was 108%.

And the Potency [2]?
Its Potency is “inactive”.

And the Potency [3]?
The Potency was “inactive”.

What about the Potency [7] of the same compound?
Its Potency is “inactive”.

What about the Potency [5] of the same compound?
Its Potency is “inactive”.

And the Potency [6]?
The Potency was “inactive”.

For `CCCC[C@@H](C=O)NC(=O)[C@H](CC(C)C)NC(=O)OCc1ccccc1`, which Potency [1] is on record?
The Potency was 18600 nM (active).

What about the Potency [2] of the same compound?
The Potency was 13200 nM (active).

And the Potency [3]?
The Potency was 18600 nM (active).

And the Potency [7]?
Its Potency is “inactive”.

What about the Potency [6] of the same compound?
The Potency was “inactive”.

With `Cc1ccc(S(=O)(=O)Nc2cc(-c3ccc(C#N)s3)ccc2C)cc1` as the compound, how does the Potency [1] read?
The Potency was 74.2 nM (active).

And the Potency [2]?
The Potency was 93.4 nM (active).

What about the Potency [3] of the same compound?
Its Potency is 105 nM (active).

What about the Potency [7] of the same compound?
Its Potency is 66.1 nM (active).

What about the Potency [5] of the same compound?
Its Potency is 74.2 nM (active).

What about the Potency [6] of the same compound?
Its Potency is 83.3 nM (active).

Which Potency [1] does the source give for `CC[C@]12C=CCN3CC[C@@]4(c5cc([C@@]6(C(=O)OC)CC7C[C@@H](C(C)(F)F)CN(Cc8c6[nH]c6ccccc86)C7)c(OC)cc5N(C)[C@H]4[C@@](O)(C(=O)OC)[C@@H]1OC(C)=O)[C@@H]32` (stereo not given in full) here?
The Potency was 1660 nM (active).

And the Potency [2]?
Its Potency is 296 nM (active).

What about the Potency [3] of the same compound?
Its Potency is 417 nM (active).

What about the Potency [7] of the same compound?
The Potency was 468 nM (active).

And the Potency [6]?
The Potency was 332 nM (active).

Which Potency [1] does the source give for `O=C(Cc1ccccc1)Nc1nnc(CCSCCc2nnc(NC(=O)Cc3ccccc3)s2)s1` here?
Its Potency is 9340 nM (active).

And the Potency [2]?
The Potency was 468 nM (active).

What about the Potency [4] of the same compound?
Its Potency is “inactive”.

Which results are given for `O=C(Nc1cnn2ccc(N3CCC[C@@H]3c3cc(F)ccc3F)nc12)N1CC[C@H](O)C1`?
viability [1]: 98.9%; Potency [2]: inactive; Potency [4]: inactive; Potency [7]: inactive

What does the source list for `Cn1nccc1Nc1nccc(-c2cc3c(s2)C(C)(C)N(CCN2CCOCC2)C3=O)n1`?
viability [1]: 105%; Potency [2]: 1320 nM (active); Potency [4]: 6610 nM (active)

For `O=c1[nH]c(=O)n([C@H]2C[C@H](O)[C@@H](CO)O2)cc1C(F)(F)F`, which Potency [1] is on record?
Its Potency is 5900 nM (active).

And the Potency [2]?
Its Potency is 1660 nM (active).

And the Potency [3]?
Its Potency is 1050 nM (active).

And the Potency [7]?
The Potency was 1480 nM (active).

And the Potency [5]?
Its Potency is 1320 nM (active).

And the Potency [6]?
The Potency was 4680 nM (active).

Which Potency [1] does the source give for `COc1ccc2c(c1OC)C(=O)OC2[C@H]1c2c(cc3c(c2OC)OCO3)CCN1C` (stereo not given in full) here?
The Potency was 16600 nM (active).

And the Potency [2]?
The Potency was 20900 nM (active).

And the Potency [3]?
Its Potency is 18600 nM (active).

And the Potency [7]?
The Potency was “inactive”.

What about the Potency [6] of the same compound?
The Potency was 20900 nM (active).

What does the source list for `O=C([O-])C[O-].[Pt+2]`?
viability [1]: 115%; Potency [2]: inactive; Potency [3]: inactive; Potency [7]: inactive; Potency [5]: inactive; Potency [6]: inactive
